# Reference: PubChem BioAssay
# Active and inactive are the calls of the source.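 The calls were made as follows, unless noted: active = GFP response above 150% of the DMSO level; inconclusive = fewer than 70 events counted for a yeast strain; inactive = the rest.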
# Key:
# [1] = RPL19A-GFP modulators, yeast TOR pathway, confirmation, cell-based, S. cerevisiae, flow cytometry, cherry picks, mother/daughter gates (AID 2270;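 active = GFP response below 50% of the DMSO control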); conditions: S. cerevisiae RPL19A-GFP strain, 3 h, at 10 µM, stronger effect = lower value, 100 = same GFP as DMSO wells
# [2] = LAP4-GFP expression modulators in yeast, confirmation, cell-based, cherry picks, flow cytometry, mother/daughter gates (AID 2271;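 active = GFP response above 150% of the DMSO control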;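 also: ratio of sample to DMSO plate mean so 100% equals DMSO level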); conditions: S. cerevisiae LAP4-GFP strain, 3 h, at 10 µM, stronger effect = higher value, 100 means same as DMSO control
# [3] = modulators of MEP2-GFP levels in yeast, confirmation, S. cerevisiae, flow cytometry GFP, cherry picks (AID 2272;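 active = GFP response above 150% of the DMSO control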;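 also: ratio of well signal to plate DMSO mean so 100% equals DMSO level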); conditions: S. cerevisiae MEP2-GFP strain, 3 h, at 10 µM, stronger effect = higher value
# [4] = AGP1-GFP expression modulators, hit retest, confirmation, cell-based, flow cytometry, S. cerevisiae, cherry picks (AID 2273);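 also: median GFP channel fluorescence over the whole cell population gate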; conditions: S. cerevisiae AGP1-GFP strain, 3 h, at 10 µM
# [5] = modulators of CIT2-GFP expression in yeast, confirmation, S. cerevisiae, GFP fusion, cherry picks, mother/daughter gates (AID 2274); conditions: S. cerevisiae CIT2-GFP strain, flow cytometry, 3 h, at 10 µM, stronger effect = higher value
# [6] = measured here: daughter cell gate
# [7] = measured here: daughter cell gate response
# [8] = measured here: mother cell gate response
# [9] = measured here: mother cell gate
SMILES,GFP response vs DMSO [1],"GFP response vs DMSO [1, 6]",GFP response relative to DMSO [2],"GFP response relative to DMSO [2, 7]","GFP response relative to DMSO [2, 8]",GFP response vs DMSO [3],"GFP response, % of DMSO [4]","GFP response, % of DMSO [5]","GFP response, % of DMSO [5, 6]","GFP response, % of DMSO [5, 9]","GFP response vs DMSO [1, 9]"
Cc1nn2c(N3CCCC3)cc(C(C)C)nc2c1-c1ccccc1,100% (inactive),92.4%,102% (inactive),97.5%,103%,101% (inactive),97.8% (inactive),97.3% (inactive),97.4%,95.6%,–
O=C(Nc1cccc(F)c1)c1ccccc1,99.4% (inactive),–,97% (inactive),97.5%,96.2%,103% (inactive),95.9% (inactive),98.8% (inactive),99.2%,88.2%,–
O=C(O)CCC(=O)OCC1CCCCC1,96.7% (inactive),97.6%,104% (inactive),–,–,103% (inactive),99.3% (inactive),98.6% (inactive),95.8%,94.9%,95.6%
O=C(Nc1cc(F)c(Br)cc1F)c1ccc(Cl)cc1,99.3% (inactive),93.3%,97.7% (inactive),–,–,106% (inactive),98.8% (inactive),103% (inactive),94%,94.9%,87.2%
CCc1nnc(NC(=O)c2nc(S(=O)(=O)Cc3ccccc3)ncc2Cl)s1,94.9% (inactive),95.9%,98.9% (inactive),–,–,103% (inactive),97.3% (inactive),101% (inactive),103%,97.1%,91.4%
COc1ccccc1C1C2=C(CC(C)(C)CC2=O)N(CC(=O)O)C2=C1C(=O)CC(C)(C)C2,102% (inactive),93%,105% (inactive),–,–,133% (inactive),98.9% (inactive),117% (inactive),118%,107%,94%
N#C/C(=C/c1ccc(N2CCOCC2)o1)c1ccc(Cl)cc1,96.8% (inactive),93.4%,109% (inactive),–,–,104% (inactive),95.8% (inactive),104% (inactive),108%,96.8%,91.5%
Cc1nn2c(NCc3ccccn3)c3c(nc2c1-c1ccccc1)CCC3,106% (inactive),85.7%,132% (inactive),–,114%,120% (inactive),103% (inactive),100% (inactive),95.8%,85.9%,93.7%
Nc1ccc(-c2c3ccc(=O)cc-3oc3cc(O)ccc23)cc1C(=O)O,103% (inactive),96.4%,150% (active),–,–,248% (active),107% (inactive),140% (inactive),–,–,104%
O=C(Nc1c(-c2ccccc2)nc2c(Br)cc(Br)cn12)c1ccco1,94.5% (inactive),94.7%,92.9% (inactive),–,–,103% (inactive),98.8% (inactive),100% (inactive),85.2%,90.4%,92.1%
CCCc1[nH]nc2c1C(c1ccc(OC(=O)N3CCOCC3)c(OC)c1)C(C#N)=C(N)O2 (configuration not stated),100% (inactive),101%,102% (inactive),–,–,100% (inactive),97.8% (inactive),97.8% (inactive),89.9%,97.7%,95.4%
C/C(=N\NC(=O)c1ccc(Cl)c(Cl)c1)c1ccccn1,104% (inactive),96.4%,269% (active),–,–,118% (inactive),127% (inactive),114% (inactive),97.6%,99.3%,88.5%
O=C1C=CC(=O)N1c1cccc(-c2ccccc2)c1,70.2% (inactive),84.3%,220% (active),–,191%,109% (inactive),104% (inactive),86.1% (inactive),93.2%,70.8%,59.1%
COc1cccc(/C(C)=N/NC(=O)c2ccc(N(C)C)cc2)c1,99.7% (inactive),96.5%,93% (inactive),–,–,99.5% (inactive),98.9% (inactive),102% (inactive),102%,89.8%,99.7%
Cn1c(C(=O)O)cc2c(=O)n3ccccc3nc21,101% (inactive),99.3%,97.7% (inactive),–,–,104% (inactive),102% (inactive),104% (inactive),104%,95.6%,99%
Cc1ccc(N2C(=O)C3C4C=CC(CNC(=S)Nc5cccc(Cl)c5)(O4)C3C2=O)cc1 (configuration not stated),101% (inactive),–,97% (inactive),99.1%,97.3%,101% (inactive),98.4% (inactive),97.3% (inactive),99.2%,89.5%,–
CCN(CC)c1ccc2cc(C(=O)O)c(=O)oc2c1,95.1% (inactive),89.9%,126% (inactive),–,–,110% (inactive),105% (inactive),94.4% (inactive),–,–,94.2%
